Assay outcomes as filed in PubChem.
Compounds with a hit are over-represented: about 2.9% of the library has one in this group of screens.
MEKK3 PB1 HTS: modulators (inhibitors or enhancers) of MEK5 binding to human MEKK3 PB1 domain; 290,000 compounds, 1.4% hits; bead-based flow cytometry, Alexa488-MEK5 binding to MEKK3; actives lie on both sides; 0 = blocked by unlabeled MEK5, 100 = vehicle; binding response (% of control), % at 10 µM;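 active = binding response more than 3 SD above or below the average of its plate-row segment, actives on both sides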;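 also: Alexa488 bead fluorescence after subtracting the streptavidin-only scavenger bead signal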
Target sequence (Q99759 whole entry, looked up, the tested form may be a part): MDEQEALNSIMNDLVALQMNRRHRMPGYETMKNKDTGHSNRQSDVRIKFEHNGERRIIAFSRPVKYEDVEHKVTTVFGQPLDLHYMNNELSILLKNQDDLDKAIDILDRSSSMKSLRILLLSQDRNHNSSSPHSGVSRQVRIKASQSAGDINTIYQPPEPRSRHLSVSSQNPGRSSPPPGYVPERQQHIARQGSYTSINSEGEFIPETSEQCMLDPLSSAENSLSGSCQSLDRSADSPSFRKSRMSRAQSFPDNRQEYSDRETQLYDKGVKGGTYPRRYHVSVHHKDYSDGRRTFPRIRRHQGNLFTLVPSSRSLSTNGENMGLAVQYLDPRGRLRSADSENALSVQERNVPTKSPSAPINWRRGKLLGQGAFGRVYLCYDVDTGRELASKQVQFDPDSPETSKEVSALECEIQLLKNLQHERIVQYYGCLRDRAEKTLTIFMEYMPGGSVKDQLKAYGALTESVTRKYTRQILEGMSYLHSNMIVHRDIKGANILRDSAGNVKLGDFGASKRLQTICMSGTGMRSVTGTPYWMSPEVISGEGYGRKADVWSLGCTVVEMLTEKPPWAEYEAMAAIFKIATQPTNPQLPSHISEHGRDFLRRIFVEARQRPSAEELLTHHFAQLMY
MEKK2 mut-MEK5: signal of MEK5 binding to mutant human MEKK2 PB1 domain; bead flow cytometry, Alexa488-MEK5 binding to MEKK2 mutant; AID 1530; 290,000 compounds, 0.35% hits; percent response, % at 10 µM; in the data active = percent response above about 24%, passing the limit was not always enough
MEKK2wt PB1 HTS: raises or lowers MEK5 binding to wildtype human MEKK2 PB1 domain | bead flow cytometry, Alexa488-MEK5 binding to MEKK2 WT; actives lie on both sides | binding response (% of control), % at 10 µM | 290,000 compounds, 1.1% hits | AID 1531; in the data active = binding response below about 67% or above about 130%
dFosB activator: activators of mouse delta FosB homodimer; P13346; purified delta FosB, TAMRA-CDK5 oligo fluorescence polarization; percent of positive-control signal above neutral wells; activation, % at 25 µM; 340,000 compounds, 0.99% hits;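 active = mean activation above about 17%, with every replicate also reaching it, limit read from the data, passing the limit was not always enough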
FID counter: displaces DNA intercalator in HCV helicase counter-screen; DNA fluorescent intercalator displacement, fluorescence; 290,000 compounds, 0.17% hits; AID 1845; inhibition, % at 7.9 µM; in the data active = inhibition above about 37%;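 also: higher means more ethidium bromide displaced from hairpin DNA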
MEKK2wt confirm: raises or lowers MEK5 binding to wildtype human MEKK2, retest; shares compounds with MEKK3 PB1 HTS; bead flow cytometry, Alexa488-MEK5 binding to MEKK2 WT; actives lie on both sides; binding response (% of control), % at 10 µM; 5,900 compounds, 2.4% hits; AID 1892; in the data active = binding response below about 16% or above about 210%; inactive = in between
MEKK2mut confirm: signal of MEK5 binding to mutant human MEKK2, retest. shares compounds with MEKK3 PB1 HTS. bead flow cytometry, Alexa488-MEK5 binding to MEKK2 mutant. percent response, % at 10 µM. 5,900 compounds, 2% hits. AID 1893; in the data active = percent response mostly above about 71%, no sharp cut-off; inactive = mostly below about 38%;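 also: higher means compound restores mutant binding toward wildtype level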
MEKK3 confirm: MEKK3-MEK5 PB1 inhibition, single concentration confirmation; 5,900 compounds, 1.8% hits; binding response (% of control), % at 10 µM; shares compounds with MEKK3 PB1 HTS; bead flow cytometry, Alexa488-MEK5 binding to MEKK3; hits give low values;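 active = binding response below 72% of control, or above a set upper limit, though filed actives all read lower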;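 also: lower values mean stronger disruption of MEK5 binding to MEKK3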
Large screens that a line does not name were inactive (follow-up assays come after a bar, where shown); [ ] = another dose, or the depositor's remark.

O=C1CNC(=O)N1CC(O)Cn1c2ccccc2c2ccccc21 (configuration not stated)	none
Clc1cc2c(nn1)Nc1ccccc1S2	none
COc1ccccc1-n1cnnc1SC(C)C(=O)NCC1CCCO1 (configuration not stated)	none (no result: MEKK3 PB1 HTS, MEKK2 mut-MEK5, MEKK2wt PB1 HTS, FID counter)
C#CCn1cnc2c(oc3ccccc32)c1=O	none
O=C1N(Cc2cccc(Cl)c2)C[C@@H]2C[C@@H](c3cccc4ncccc34)N3CCC[C@@]123	none
O=C(NCc1ccc(N2CCCC2=O)cc1)Nc1ccccc1	none
O=C1NC(=Nc2ccccc2)S/C1=C\c1cccn1-c1ccccc1	none
COc1ccc(-c2[nH]n(-c3ccc([N+](=O)[O-])cc3)c(=O)c2C=NCCN2CCNCC2)cc1	none (no result: dFosB activator)
CC1(C)CC(Cc2nc(=S)[nH][nH]2)C(=O)O1 (configuration not stated)	none
Cc1ccc(C(=O)CN(C(=O)c2ccc(Cl)c(Cl)c2)N2C(=O)C3C4C=CC(C4)C3C2=O)cc1 (configuration not stated)	MEKK3 PB1 HTS 82.0[inhibitor] | MEKK2wt confirm inactive | MEKK2mut confirm inactive | MEKK3 confirm inactive
COc1cccc(NC2c3ccccc3C(=O)N2Cc2ccccc2Cl)c1 (configuration not stated)	none
COc1ccccc1NS(=O)(=O)c1cccc(C(=O)N/N=C2\CC(=O)CC(C)(C)C2)c1	MEKK3 PB1 HTS 142.0 | MEKK2wt confirm inactive | MEKK2mut confirm inactive | MEKK3 confirm inactive
Cc1ccc(C(=O)CSc2ncnc3sc4c(c23)CCCC4)cc1	MEKK3 PB1 HTS 0.0[inhibitor], MEKK2wt PB1 HTS -7.0[inhibitor] | MEKK2wt confirm inactive | MEKK2mut confirm inactive | MEKK3 confirm inactive
COc1ccc(OC)c(NC(=O)CC2SC(=Nc3ccc(F)cc3)N(CCC3=CCCCC3)C2=O)c1 (configuration not stated)	MEKK3 PB1 HTS 139.0 | MEKK2wt confirm inactive | MEKK2mut confirm inactive | MEKK3 confirm inactive
COC(=O)CNC(=O)CNC(=O)c1nn(-c2ccc(OC)c(OC)c2)c(=O)c2ccccc12	none
Cc1ccc(-c2csc(NC(=O)C[n+]3cc(-c4ccc(C)cc4)n4c3CCC4)n2)cc1	MEKK2wt PB1 HTS 141.0, dFosB activator 36.7 | MEKK2wt confirm 207.0 | MEKK2mut confirm inactive | MEKK3 confirm inactive
Nc1ccccc1Nc1cc(-c2ccccc2)nn1-c1cccc(Cl)c1	MEKK3 PB1 HTS 141.0 | MEKK2wt confirm inactive | MEKK2mut confirm inactive | MEKK3 confirm inactive
Cc1ncc([N+](=O)[O-])n1Cc1ccccc1F	none
COc1ccc(-c2coc3cc4oc(=O)cc(C)c4cc23)cc1F	none
CN(CC(=O)NCc1ccccn1)S(=O)(=O)c1ccc2ccccc2c1	MEKK3 PB1 HTS 135.0 | MEKK2wt confirm inactive | MEKK2mut confirm inactive | MEKK3 confirm inactive
CCOc1ccc(NC(=S)N2CCC(C(=O)c3ccc(F)cc3)CC2)cc1	none (no result: MEKK3 PB1 HTS, MEKK2 mut-MEK5, MEKK2wt PB1 HTS, FID counter)
COc1ccc(C2CC(=O)Oc3c(C(CCN4CCCC(C)C4)c4ccc(N(C)C)cc4)c(OC)cc(OC)c32)cc1 (configuration not stated)	MEKK2wt PB1 HTS 152.0 (no result: FID counter) | MEKK2wt confirm inactive | MEKK2mut confirm inactive | MEKK3 confirm inactive
O=C(CSc1nccn1-c1cccc(Cl)c1)NO	none
Cc1cc2oc(=O)cc(CSc3nnc(-c4cccs4)o3)c2cc1C(C)C	MEKK3 PB1 HTS 134 | MEKK2wt confirm inactive | MEKK2mut confirm inactive | MEKK3 confirm inactive
CCCCOc1ccc(Cl)cc1Nc1nc(NCCO)nc(N2CCCC2)n1	MEKK2wt PB1 HTS 141 (no result: FID counter) | MEKK2wt confirm inactive | MEKK2mut confirm inactive | MEKK3 confirm inactive
COc1ccc(Nc2ccccc2N)cc1	none
CCCNC(=O)Cn1c(=O)oc2cc(S(=O)(=O)N3CC(C)CC(C)C3)ccc21 (configuration not stated)	none
COc1ccc(COC(=O)c2ccc(Cl)c(S(=O)(=O)N3CC(C)OC(C)C3)c2)cc1 (configuration not stated)	none (no result: MEKK3 PB1 HTS, MEKK2 mut-MEK5, MEKK2wt PB1 HTS, FID counter)
O=C(NCc1ccncc1)c1ccc(S(=O)(=O)Nc2ccccc2)cc1	none (no result: MEKK3 PB1 HTS, MEKK2 mut-MEK5, MEKK2wt PB1 HTS, FID counter)
COc1ccc(-c2csc(N(CCCN(C)C)C(=O)c3cc(OC)c(OC)c(OC)c3)n2)cc1	none
Cc1nn(CCO)c2c1C(=O)CCC2	MEKK3 PB1 HTS 128 | MEKK2wt confirm inactive | MEKK2mut confirm inactive | MEKK3 confirm inactive
Cc1ccc(C(=O)N2CCN=C2SCc2ccc([N+](=O)[O-])cc2)cc1C	MEKK3 PB1 HTS 64[inhibitor] | MEKK2wt confirm inactive | MEKK2mut confirm inactive | MEKK3 confirm inactive
COc1ccc(-n2cc(CNCc3cnc4ccccn34)c(-c3cccc(F)c3)n2)cc1	MEKK2 mut-MEK5 59.0, MEKK2wt PB1 HTS 170.0 | MEKK2wt confirm inactive | MEKK2mut confirm inactive | MEKK3 confirm inactive
CCn1cc(CN2CCC(C(=O)Nc3cccc(-c4cccc(F)c4)c3)CC2)cn1	none
O=C(CCC1CCCC1)N1CCN(C(=O)COc2ccccc2)CC1	MEKK3 PB1 HTS 75[inhibitor] | MEKK2wt confirm inactive | MEKK2mut confirm inactive | MEKK3 confirm inactive
COc1ccc(CCNC(=O)COc2ncnc3ccccc23)cc1	none
Cc1ccc(C(=O)NCCN2C3=NC[C@H](C)N3C[C@H]2Cc2ccc(O)cc2)cc1Br	none
O=C(O)CCC(=O)c1ccc(-c2ccccc2)cc1	MEKK3 PB1 HTS 67[inhibitor], MEKK2wt PB1 HTS 32[inhibitor] | MEKK2wt confirm inactive | MEKK2mut confirm inactive | MEKK3 confirm inactive
CC1CC(C)(C)NC(=S)N1CC(=O)NCc1ccc2c(c1)OCO2 (configuration not stated)	none
CCC(C(=O)NC(C)(C)C)N(Cc1cccs1)C(=O)CNS(=O)(=O)c1ccccc1 (configuration not stated)	MEKK3 PB1 HTS 132.0 | MEKK2wt confirm inactive | MEKK2mut confirm inactive | MEKK3 confirm inactive
COc1cccc(OC)c1NC(=O)Cc1nn(C)c(=O)c2ccccc12	MEKK3 PB1 HTS 125 | MEKK2wt confirm inactive | MEKK2mut confirm inactive | MEKK3 confirm inactive
NC(=O)C[n+]1cccc(CNC(=O)c2ccc(OC(F)F)cc2)c1	none
COc1ccccc1C1NC(=O)CCC1[N+](=O)[O-] (configuration not stated)	none
COc1cc(OC)cc(C(=O)Nc2nc3ccc(S(C)(=O)=O)cc3s2)c1	none
